# TDP1 cell CPT = qHTS for Inhibitors of human tyrosyl-DNA phosphodiesterase 1 (TDP1): qHTS in cells in presence of CPT; chicken DT40 Tdp1-/-;hTDP1 cells + 20 nM CPT, ATP luminescence, 48 h; 12% of 420,000 active; Potency, µM (series often up to 46.2 µM), usual class: inhibitors; AID 686979, 2013; also: nearly all actives have a fitted effect of over 55% in size
#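 Chicken DT40 Tdp1-/- cells complemented with human TDP1, 400 cells/well, exposed to compounds plus 20 nM camptothecin for at least 48 h at 37 C; viability read as ATP content by CellTiter-Glo luminescence.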
# IL1B secr inh = qHTS for Inhibitors of Inflammasome Signaling: IL-1-beta AlphaLISA Primary Screen | THP-1 LPS/ATP IL-1B secretion, AlphaLISA, 16 h; active compounds read low | activity change, % at 57.5 µM | 4.7% of 360,000 active; in the data active = activity change below about -50%; inconclusive = mostly about -30% to -49%
#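 Secreted IL-1B measured by AlphaLISA bead assay after 16 h compound exposure of THP-1 cells; compounds (final up to 57.5 uM) added 1 h before LPS (250 ng/mL) and ATP (1.25 mM) stimulation; lower signal means less secretion.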
# TDP1 cell noCPT = qHTS for Inhibitors of human tyrosyl-DNA phosphodiesterase 1 (TDP1): qHTS in cells in absence of CPT; DT40 Tdp1-/- hTDP1 cells, no CPT, ATP luminescence, 48 h; 15% of 420,000 active; Potency, µM (top dose mostly 46.2 µM), most hits filed as inhibitors; AID 686978, 2013; also: nearly all actives have a fitted effect of over 55% in size
#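 DT40 Tdp1-/-;hTDP1 cells, no CPT (DMSO vehicle only), 400 cells/well; compounds pin-transferred; ≥48 hr, 37 °C; CellTiter-Glo 30 min RT dark, luminescence read.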
# HT1080NT lethal = qHTS for induction of synthetic lethality in tumor cells producing 2HG: qHTS for the HT-1080-NT fibrosarcoma cell line. HT-1080-NT fibrosarcoma viability, CellTiter-Glo ATP luminescence, 48 h. Potency, µM (series often up to 46.1 µM), actives largely listed as cytotoxic. 1.6% of 360,000 active. AID 686970, 2013;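 also: NT is the 2HG producing partner of a matched IDH1 knockdown line; nearly all actives have a fitted effect of over 55% in size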
#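 HT-1080-NT; 750 cells/well; 5% FBS RPMI; 48 h compound, 37 degrees C; CellTiter-Glo luminescence; curve fitting and curve-class assignment.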
# ELG1 repair inh = qHTS screen for small molecules that inhibit ELG1-dependent DNA repair in human embryonic kidney (HEK293T) cells expressing luciferase-tagged ELG1; HEK293T ELG1-luciferase reporter, luminescence, 16 h; DNA damage induced by 5-fluorouridine; Potency, µM (doses to about 46.1 µM), actives largely listed as inhibitors; 2.3% of 330,000 active; also: nearly all actives have a fitted effect of over 55% in size
#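 5-Fluorouridine DNA damage + compound/DMSO, 2,000 cells/well, 16 h, 37 °C/5% CO2. ONE-Glo, 30 min RT, luminescence. Readout = decrease in reporter signal.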
# HT1080 IDH1KD tx = qHTS for induction of synthetic lethality in tumor cells producing 2HG: qHTS for the HT-1080-IDH1KD cell line | HT-1080 IDH1 knockdown viability, ATP luminescence, 48 h | Potency, µM (series often up to 46.1 µM), actives largely listed as cytotoxic | 2% of 360,000 active | AID 686971, 2013
#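 Viability of IDH1-knockdown HT-1080 fibrosarcoma cells was assessed by CellTiter-Glo after 48 h at 37 °C with titrated compound; concentration-effect curves were classified by fit quality and response size.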
# Hits are given with their value; n = inactive; u = inconclusive; x = not tested or not shown. In the library only some 19% were active in any assay of this set; here they are far more common. Unless noted, calls follow the shape of the dose curve; as a rule, active = well fitted curve in the direction sought with a large enough effect; inconclusive = small, poorly fitted or top-dose-only effect, or another doubt; inactive = no such curve, though single readings can be large; an effect the other way counts as inactive or inconclusive.
SMILES,TDP1 cell CPT,IL1B secr inh,TDP1 cell noCPT,HT1080NT lethal,ELG1 repair inh,HT1080 IDH1KD tx
c1ccc(Cn2c(SCc3nc4ccccc4s3)nnc2-c2ccco2)cc1,15µM,n,u,n,u,n
Cn1c(SCC(=O)N2CCCc3ccccc32)nnc1-c1ccccc1,n,n,n,n,n,n
N#C/C(=C\c1cn(Cc2ccccc2)c2ccccc12)C(=O)NCc1ccco1,u,n,u,n,n,n
Cc1ccc(NC(=O)c2cccc3c2-c2ccccc2C3=O)cc1C,u,n,u,n,n,n
COC(=O)c1ccc(/C=C/C(=O)O)cc1,n,n,n,n,u,n
CCC(c1nnnn1-c1c(C)cccc1C)N1CCN(c2ccccn2)CC1 (stereo not drawn),u,n,u,n,x,n
Cc1ccc(C)c(N2N=C(C(=O)Nc3ccccc3N3CCOCC3)CCC2=O)c1,u,n,u,n,14.6µM,n
CCOc1ccc(-c2nnc3ccc(SCC(=O)Nc4nc5ccc(C)cc5s4)nn23)cc1,u,n,26µM,n,8.2µM,n
CC1=C(C(=O)Nc2cccc(C(=O)NC3CCCCC3C)c2)SCCO1 (stereo not drawn),16µM,n,u,n,u,n
CCOc1ccc(NC(=O)c2ccc(-c3nc(COc4ccccc4)c(C)o3)cc2)cc1,n,x,n,x,x,x
O=C(/C=C/c1ccc(OCc2ccccc2)c(OCc2ccccc2)c1)c1cccnc1,u,-95,12µM,u,n,u
COc1cc(CN(C(=O)Nc2ccccc2)c2ccccn2)cc(OC)c1OC,n,x,u,x,x,x
Cc1cccc(N2CCN(C(=O)[C@H](C)N3C(=O)C4CC=CCC4C3=O)CC2)c1C (stereo partly drawn),23µM,n,26µM,n,n,n
CNc1c([N+](=O)[O-])ncn1C,n,n,n,n,n,n
Cc1ccc(CC(Cc2nc3ccccc3[nH]2)c2nc3ccccc3[nH]2)cc1 (stereo not drawn),27µM,x,27µM,x,x,x
N#Cc1cccc(-c2nc(NCc3cccnc3)c3ccccc3n2)c1,n,x,n,x,x,x
CC1CCN(C(C(=O)NC2CCCCC2)c2cc3c(cc2[N+](=O)[O-])OCO3)CC1 (stereo not drawn),n,n,n,n,u,n
CCCCN1C(=S)NC[C@@H]1Cc1ccccc1,u,n,u,n,n,n
C=CCn1c(SCc2c(C)noc2C)nc2sc(C)c(C)c2c1=O,21µM,n,18µM,16µM,u,11µM
CC1=NN(C(=O)c2ccc(Cn3cc(Br)c([N+](=O)[O-])n3)o2)C(O)(C(F)(F)F)C1 (stereo not drawn),3.3µM,n,2.6µM,n,n,n
c1csc(CNc2ccn3nc(-c4ccc(OCCN5CCOCC5)cc4)cc3n2)c1,21µM,n,16µM,u,x,u
COc1ccc2c(c1OC)C(=O)O[C@@H]2[C@H]1c2c(cc3c(c2OC)OCO3)CCN1C,n,x,n,x,n,x
CCOC(CNC(=O)Cc1c(C)nc2c(-c3ccccc3)c(C)nn2c1C)OCC,n,n,u,n,n,n
CC(C)(C)c1cc(NCc2ccccn2)n2ncc(-c3ccccc3)c2n1,2.59µM,n,4.61µM,u,n,20.6µM
CNC(=S)N(Cc1cc2cc(C)ccc2n2nnnc12)CC(C)(C)CN(C)C,n,n,n,n,n,n
